According to PubChem BioAssay (NCATS):
Records with an inconclusive call do not appear. Calls of active or inactive are those of the source. Calls come from the whole dose curve; as a rule, active = well fitted activation curve with a large enough effect; inconclusive = small, poorly fitted or top-dose-only effect; inactive = no such curve, though single readings can be large or run the other way.

molecular target: Rap guanine nucleotide exchange factor 4 (Homo sapiens) (UniProt Q8WZA2); assay: Confirmatory qHTS for agonist of cAMP-regulated guanine nucleotide exchange factor 4 (EPAC2) (AID 1645884); settings: EPAC2 GEF activity, Rap1B-BODIPY-GDP fluorescence; series mostly up to 154 µM;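 note: nucleotide exchange releases bodipy-GDP from Rap1 and this lowers its fluorescence; nearly all actives have a fitted effect of over 65% in size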
% is set by controls: 0 for no effect and ±100 for the full control effect.

Rap guanine nucleotide exchange factor 4 (Homo sapiens), sequence (Q8WZA2 whole entry, looked up): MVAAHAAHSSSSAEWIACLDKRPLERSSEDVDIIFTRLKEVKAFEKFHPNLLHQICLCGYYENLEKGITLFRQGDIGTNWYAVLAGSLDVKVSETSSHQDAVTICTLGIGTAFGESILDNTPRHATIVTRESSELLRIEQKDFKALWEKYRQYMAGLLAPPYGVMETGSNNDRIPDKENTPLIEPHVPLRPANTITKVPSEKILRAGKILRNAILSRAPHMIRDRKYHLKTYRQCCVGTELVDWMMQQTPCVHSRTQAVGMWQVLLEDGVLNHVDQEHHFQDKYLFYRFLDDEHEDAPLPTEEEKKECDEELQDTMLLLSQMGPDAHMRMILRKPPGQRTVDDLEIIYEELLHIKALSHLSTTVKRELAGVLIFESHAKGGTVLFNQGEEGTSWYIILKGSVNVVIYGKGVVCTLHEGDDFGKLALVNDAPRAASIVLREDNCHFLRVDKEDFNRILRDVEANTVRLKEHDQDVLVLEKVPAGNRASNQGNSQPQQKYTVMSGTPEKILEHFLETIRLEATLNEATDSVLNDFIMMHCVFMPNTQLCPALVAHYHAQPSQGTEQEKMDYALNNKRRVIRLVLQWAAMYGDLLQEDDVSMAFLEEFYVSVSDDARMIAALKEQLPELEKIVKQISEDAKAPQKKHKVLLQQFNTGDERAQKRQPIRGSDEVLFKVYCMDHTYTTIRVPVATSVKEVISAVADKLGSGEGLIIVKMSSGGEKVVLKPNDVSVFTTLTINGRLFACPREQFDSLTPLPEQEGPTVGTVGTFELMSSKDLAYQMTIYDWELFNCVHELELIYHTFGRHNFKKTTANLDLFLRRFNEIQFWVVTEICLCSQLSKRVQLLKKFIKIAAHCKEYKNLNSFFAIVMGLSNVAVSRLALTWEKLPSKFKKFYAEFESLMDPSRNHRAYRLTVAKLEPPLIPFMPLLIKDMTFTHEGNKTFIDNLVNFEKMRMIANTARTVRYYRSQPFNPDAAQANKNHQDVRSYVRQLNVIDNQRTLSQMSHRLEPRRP

activation, inactive:
COCCCn1c(=O)/c(=C\c2ccccc2OC(C)C)s/c1=C(/C#N)C(=O)Nc1ccc(C(=O)O)cc1 8.99% [at 17.1 µM, percent relative to cAMP agonist control]
O=C(O)c1ccc(-c2nc(-c3ccc(Cl)cc3Cl)cs2)cc1 10.1% [at 17.1 µM, percent relative to cAMP agonist control]
COc1ccccc1C(C(=O)c1ccccc1)c1ccc(O)cc1 (stereo not given) 3.15% [at 17.1 µM, percent relative to cAMP agonist control]
COc1ccc(CCNC(=O)CS(=O)(=O)Cc2nc(-c3ccc(C)cc3)oc2C)cc1OC 2.98% [at 17.1 µM, percent relative to cAMP agonist control]
CC1=C(C(=O)Nc2ccccc2)C(c2ccc(Cl)cc2)n2c(s/c(=C/c3cccc(OCC(=O)O)c3)c2=O)=N1 (stereo not given) 3.83% [at 17.1 µM, percent relative to cAMP agonist control]
O=S(=O)(NCC(c1cccnc1)N1CCN(c2ccccc2F)CC1)c1cccs1 (stereo not given) 0% [at 17.1 µM, percent relative to cAMP agonist control]
Cn1cccc1C(=O)NC(=O)COC(=O)c1ccc(S(C)(=O)=O)c([N+](=O)[O-])c1 -3.13% [at 17.1 µM, percent relative to cAMP agonist control]
COc1cccc(/C=C2\SC(=S)NC2=O)c1OS(=O)(=O)c1ccc(NC(C)=O)cc1 5.66% [at 17.1 µM, percent relative to cAMP agonist control]
CCCn1cc(SCC(=O)NCc2ccc3c(c2)OCO3)c2ccccc21 0% [at 17.1 µM, percent relative to cAMP agonist control]
C=CCOC(=O)C1=C(C)NC(C)=C(C(=O)OCC=C)C1c1ccco1 7.19% [at 17.1 µM, percent relative to cAMP agonist control]
O=C1CSC(c2cccc(Cl)c2Cl)N1c1ccccn1 (stereo not given) 6.45% [at 17.1 µM, percent relative to cAMP agonist control]
O=S(=O)(Nc1nc2ccc(Cl)cc2s1)c1cccs1 0% [at 17.1 µM, percent relative to cAMP agonist control]
O=S(=O)(Nc1ccc(Cl)cc1NS(=O)(=O)c1ccccc1)c1ccccc1 1.88% [at 17.1 µM, percent relative to cAMP agonist control]
Nc1ccc2ccc(O)cc2c1 14.1% [at 17.1 µM, percent relative to cAMP agonist control]

Potency, inactive:
COc1ccc(Cl)cc1NC(=O)CN(C)C(=O)c1cc(-c2ccncc2)nc2ccccc12
Cc1c(C)c2ccc(OCC(=O)Nc3ccc(S(N)(=O)=O)cc3)c(C)c2oc1=O
CCOC(=O)c1cnc2ccc(C(=O)OC)cc2c1Nc1ccccc1CC
COc1ccc(-n2c(NC(=O)c3ccco3)c(C#N)c3nc4ccccc4nc32)cc1
Cc1cccc([C@H]2[C@@H]3C=CCC[C@@H]3C(=O)N2Cc2ccccc2)c1
COc1ccc(C(=O)CSc2nnc(-c3ccco3)c(-c3ccco3)n2)cc1
CCN(CCCNC(=O)c1cc2cc3ccc(OC)cc3nc2s1)c1cccc(C)c1
Cc1cccc(S(=O)(=O)Nc2ccc(S(=O)(=O)Nc3nccs3)cc2)c1
Cc1ccn2c(=O)nc(SCC(=O)Nc3ccc4c(c3)OCO4)nc2c1
CCOc1ccc(S(=O)(=O)Nc2ccc(F)cc2)c(C)c1C
Cc1cccc(Nc2nnc(SC/C(O)=C(\C#N)c3nc4ccccc4[nH]3)s2)c1
O=C1C(Cl)=C(NCCc2ccccc2)C(=O)c2ccccc21
O=C(O)/C=C\C(=O)Nc1ccccc1C#Cc1ccc(Br)cc1
CCc1ccc(C(c2ccccc2)c2c(C)[nH]c3ccccc23)s1 (stereo not given)
Cc1cc(/C=C2\C(=N)N3N=C(c4ccco4)SC3=NC2=O)c(C)n1Cc1ccccc1
COc1cc(NC(=O)c2cccc([N+](=O)[O-])c2)ccc1NC(=O)c1ccco1
Cc1cccc(N2CCN(C(=O)c3[nH]c(C(F)(F)F)nc3-c3ccccc3)CC2)c1C
Cn1cnnc1SCC(=O)Nc1sc2c(c1C(N)=O)CCC2
N#CCCN(CCC#N)S(=O)(=O)c1ccc(C(=O)Nc2nnc(C3=COCCO3)o2)cc1
CCOc1cccc(CNc2ccc(O)cc2)c1OCc1ccc(Cl)cc1Cl
COc1ccccc1[C@]1(C)ON(c2ccccc2C(F)(F)F)C1=O
Cc1cccc(Cn2c(COc3ccccc3)nc3ccccc32)c1
CCOc1ccc(C(=O)N2CC(=O)Nc3ccc(C)cc3C2c2ccc(F)cc2)cc1OCC (stereo not given)
O=C(Nc1cccc(F)c1)c1ccc(-c2cccnc2)c2ccoc12
Oc1c(C2=NCCNC(C(F)(F)F)=C2)ccc2ccccc12
O=C(CCCn1c(SCC(=O)c2ccc(O)c(O)c2)nc2ccccc2c1=O)NCC1CCCO1 (stereo not given)
